# Measured values: the OligoGym collection
# Target: CMYA5
# Assay: pooled miR-30 sensor sort-seq; sequence = guide strand
# Details: shRNA
# Also: reference of the scale not given here.
row,Sequence,sensor-assay potency score (higher = more potent)
1,TTCACTTTCTTCCTGATCGATT,-0.264
2,TAATACTAGATTTCCTTCCTGA,0.791
3,TTCGATAGCTCTGACTCTCTGA,0.415

# Target: CNGA4
# Assay: as above
# Details: shRNA
row,Sequence,sensor-assay potency score (higher = more potent)
1,TTCAATGCGGTAAGCAATCTTA,-0.691
2,TTCTGAAAGATCTGCACCCGGC,-0.677
3,TTGATGTTGGCTGTGCGGCGGT,-0.481
4,TAGGTCTGAATAACCTAGGCTC,-0.534
5,ATAACCGTGCTGCAAGTCGGGG,-1.46
6,ATACCAGTCAATAACTCGCCGC,-0.942
7,TAGATGACAGAGCTCATGCTAC,-0.751
8,TACCAGTCAATAACTCGCCGCT,0.117
9,ATGATGTACATCTCTTGGCCAA,-1.02
10,TACCTCGTTGGTCATCTTCTTG,-0.968
11,TAAGCAATCTTAAGTGCGCTGG,0.0217
12,TCGTTGGTCATCTTCTTGTTGA,-0.985
13,TGCTTGTGGATACTCGCTCAGC,-1.17
14,TCGGATGATGTACATCTCTTGG,-1.02
15,TTGTAGATGACAGAGCTCATGC,-0.748
16,TATAGCAGGTCACTCGTGTAGT,-0.135
17,TTCAGCAGGATCTCACGTCCTT,0.0798
18,TCTCGGATGATGTACATCTCTT,-0.967
19,TAAGCTGTGCGGGTCTCTGTGC,-0.546
20,TTCACCTGGTGAGTAGGTCTGG,-0.244
21,TTCATGTTGTAGATGACAGAGC,-0.761
22,ACTGTAGTCAGTATCAGCGTGG,-0.617
23,TAACCGTGCTGCAAGTCGGGGA,-0.253

# Target: CNGB1
# Assay: as above
# Details: shRNA
row,Sequence,sensor-assay potency score (higher = more potent)
1,TCGCATGTCCTTTTTGTCCGTA,-0.378
2,TAGGACATACATCAGGTTGGTC,0.2
3,TTTCTCCAAACACAGATCCAGC,-1.37
4,TTCTCTTCTTCATAAGCTGGAA,-0.514
5,TTTCTTCCGGAGTAACTTCTGA,-0.522
6,TTCATGTACTTCACCGTGCTGT,0.284
7,TACATCAGGTTGGTCAGCGGGT,-0.543
8,TTGTAGTTCACGTCGATGGCGA,-0.201
9,TTCACCGTGCTGTCCATGCAGC,-0.762
10,TTGAACTTGCAGCAGAGCATGT,-0.734
11,TTTCTCTGTCCGCTCCTTGAAG,-0.823
12,TAGGTAATCCATCAGCAGCCAG,-1.07
13,TCTTTCTCCTCTTCAATCCGGG,-0.237
14,TTTGAACTTGCAGCAGAGCATG,-1.2
